# In publication PMC7862700, “An all-to-all approach to the identification of sequence-specific readers for epigenetic DNA modifications on cytosine”:
# Assays:
# Assay in all cases: DAPPL (digital affinity profiling via proximity ligation, sequencing); 10 mM Tris-HCl pH 7.5, 50 mM NaCl, 1 mM DTT, 4% glycerol, room temperature, 30 min; GST-TFs on glutathione beads, 16-mer random dsDNA library, 0.1% formaldehyde crosslink after washing; high values mean tight binding
# FLI1 = biological target: T1, FLI1 (Homo sapiens, UniProt Q01543 1-452); settings: protein: recombinant; tags: N-terminal GST; dsDNA, one strand shown
# T1 sequence: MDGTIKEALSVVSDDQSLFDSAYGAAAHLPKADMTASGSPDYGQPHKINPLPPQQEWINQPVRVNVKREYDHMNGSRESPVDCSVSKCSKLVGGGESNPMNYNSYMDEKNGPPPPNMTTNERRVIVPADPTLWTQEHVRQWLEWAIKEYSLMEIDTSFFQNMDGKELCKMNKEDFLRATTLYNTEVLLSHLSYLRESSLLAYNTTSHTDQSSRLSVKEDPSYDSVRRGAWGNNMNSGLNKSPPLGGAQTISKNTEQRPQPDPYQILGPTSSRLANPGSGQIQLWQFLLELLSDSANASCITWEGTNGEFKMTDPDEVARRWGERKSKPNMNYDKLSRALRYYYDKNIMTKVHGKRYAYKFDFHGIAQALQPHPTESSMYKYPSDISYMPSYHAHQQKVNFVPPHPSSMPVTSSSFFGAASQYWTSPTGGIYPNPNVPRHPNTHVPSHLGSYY
# Method in brief: (§1)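 GST fusions of human transcription factors were expressed in yeast and captured with glutathione beads. Once given DNA barcodes and pooled alongside a tag-only sample, they were incubated for 30 min at room temperature with 200 nmole of a random double-stranded 16-mer DNA library in Tris/NaCl/DTT/glycerol buffer, then washed, crosslinked (0.1% formaldehyde), proximity-ligated, PCR-amplified and sequenced on an Illumina NextSeq500. The binding signal of each hexamer is its read frequency for a factor divided by its frequency for the tag-only sample.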
# ELK1 = biological target: T2, ELK1 (Homo sapiens, UniProt P19419 1-428); settings: protein: recombinant; tags: N-terminal GST; dsDNA, one strand shown
# T2 sequence: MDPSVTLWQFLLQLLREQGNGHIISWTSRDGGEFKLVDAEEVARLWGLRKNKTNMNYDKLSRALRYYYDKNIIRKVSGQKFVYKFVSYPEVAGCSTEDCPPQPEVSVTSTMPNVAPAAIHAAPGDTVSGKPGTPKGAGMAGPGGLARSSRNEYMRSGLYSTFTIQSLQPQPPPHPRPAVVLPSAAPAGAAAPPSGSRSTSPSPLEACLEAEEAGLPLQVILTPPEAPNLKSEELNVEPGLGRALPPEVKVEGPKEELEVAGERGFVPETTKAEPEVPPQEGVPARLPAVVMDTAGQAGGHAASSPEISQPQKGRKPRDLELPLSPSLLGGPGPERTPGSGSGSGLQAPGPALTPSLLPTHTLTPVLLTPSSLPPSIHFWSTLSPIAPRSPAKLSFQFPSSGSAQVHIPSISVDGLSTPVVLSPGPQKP
# Method in brief: as §1
# GABPA = biological target: T3, GABPA (Homo sapiens, UniProt Q06546 1-454); settings: protein: recombinant; tags: N-terminal GST; dsDNA, one strand shown
# T3 sequence: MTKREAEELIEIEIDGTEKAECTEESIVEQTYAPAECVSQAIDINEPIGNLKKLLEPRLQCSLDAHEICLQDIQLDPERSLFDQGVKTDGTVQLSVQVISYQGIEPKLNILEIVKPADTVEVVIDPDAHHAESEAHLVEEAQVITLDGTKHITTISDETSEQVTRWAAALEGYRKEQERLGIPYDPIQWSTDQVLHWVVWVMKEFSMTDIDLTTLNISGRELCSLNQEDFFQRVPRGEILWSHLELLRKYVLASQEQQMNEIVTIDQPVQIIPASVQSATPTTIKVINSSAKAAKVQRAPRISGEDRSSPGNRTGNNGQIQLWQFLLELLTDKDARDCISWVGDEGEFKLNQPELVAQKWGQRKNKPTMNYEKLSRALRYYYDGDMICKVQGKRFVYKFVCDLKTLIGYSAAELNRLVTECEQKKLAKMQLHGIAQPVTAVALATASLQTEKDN
# Method in brief: as §1
# ERG = biological target: T4, ERG (Homo sapiens, UniProt P11308 1-479); settings: protein: recombinant; tags: N-terminal GST; dsDNA, one strand shown
# T4 sequence: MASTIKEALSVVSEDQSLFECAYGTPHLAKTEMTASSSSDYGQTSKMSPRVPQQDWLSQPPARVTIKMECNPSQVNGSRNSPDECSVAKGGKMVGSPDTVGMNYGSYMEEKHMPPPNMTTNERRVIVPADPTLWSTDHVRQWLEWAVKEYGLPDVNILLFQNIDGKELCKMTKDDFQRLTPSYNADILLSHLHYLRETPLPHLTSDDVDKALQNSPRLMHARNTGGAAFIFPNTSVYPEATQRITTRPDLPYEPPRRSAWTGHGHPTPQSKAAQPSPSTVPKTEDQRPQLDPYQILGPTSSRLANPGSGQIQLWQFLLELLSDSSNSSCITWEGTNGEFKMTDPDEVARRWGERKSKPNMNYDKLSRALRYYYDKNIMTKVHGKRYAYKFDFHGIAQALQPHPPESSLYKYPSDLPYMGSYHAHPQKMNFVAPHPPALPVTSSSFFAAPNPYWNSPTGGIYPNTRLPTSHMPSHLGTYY
# Method in brief: as §1
# ELF1 = ELF1 (Homo sapiens, UniProt P32519 1-619); settings: protein: recombinant; tags: N-terminal GST; dsDNA, one strand shown
# ELF1, sequence (P32519 whole entry): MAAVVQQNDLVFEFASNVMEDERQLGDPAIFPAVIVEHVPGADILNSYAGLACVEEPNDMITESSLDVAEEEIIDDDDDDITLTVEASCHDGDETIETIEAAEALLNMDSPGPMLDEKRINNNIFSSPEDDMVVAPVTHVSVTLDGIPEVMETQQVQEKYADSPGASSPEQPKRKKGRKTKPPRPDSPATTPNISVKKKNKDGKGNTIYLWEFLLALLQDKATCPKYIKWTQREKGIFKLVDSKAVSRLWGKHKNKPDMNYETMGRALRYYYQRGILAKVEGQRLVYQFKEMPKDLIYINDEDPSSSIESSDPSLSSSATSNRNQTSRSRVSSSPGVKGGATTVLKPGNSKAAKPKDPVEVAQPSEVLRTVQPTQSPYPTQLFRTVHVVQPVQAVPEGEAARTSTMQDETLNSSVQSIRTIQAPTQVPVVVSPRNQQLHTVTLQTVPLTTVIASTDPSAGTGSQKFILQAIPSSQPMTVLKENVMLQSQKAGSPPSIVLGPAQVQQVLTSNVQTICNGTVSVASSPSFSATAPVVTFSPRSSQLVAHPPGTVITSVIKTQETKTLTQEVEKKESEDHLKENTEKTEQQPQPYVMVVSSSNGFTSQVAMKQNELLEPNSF
# Method in brief: as §1
# EHF = biological target: T5, EHF (Homo sapiens, UniProt Q9NZC4 1-300); settings: protein: recombinant; tags: N-terminal GST; dsDNA, one strand shown
# T5 sequence: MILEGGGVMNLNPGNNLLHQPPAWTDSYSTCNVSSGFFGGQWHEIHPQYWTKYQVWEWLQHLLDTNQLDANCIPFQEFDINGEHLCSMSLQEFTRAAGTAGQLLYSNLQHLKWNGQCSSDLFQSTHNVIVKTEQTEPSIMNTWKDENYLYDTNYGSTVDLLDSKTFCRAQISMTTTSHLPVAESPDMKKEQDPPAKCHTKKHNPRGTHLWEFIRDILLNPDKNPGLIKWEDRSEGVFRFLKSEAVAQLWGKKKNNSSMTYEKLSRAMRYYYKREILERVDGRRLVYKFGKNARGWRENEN
# Method in brief: as §1
# SPI1 = SPI1 (Homo sapiens, UniProt P17947 1-270); settings: protein: recombinant; tags: N-terminal GST; dsDNA, one strand shown
# Method in brief: as §1
# SPIB = SPIB (Homo sapiens, UniProt Q01892 1-262); settings: protein: recombinant; tags: N-terminal GST; dsDNA, one strand shown
# SPIB, sequence (Q01892 whole entry): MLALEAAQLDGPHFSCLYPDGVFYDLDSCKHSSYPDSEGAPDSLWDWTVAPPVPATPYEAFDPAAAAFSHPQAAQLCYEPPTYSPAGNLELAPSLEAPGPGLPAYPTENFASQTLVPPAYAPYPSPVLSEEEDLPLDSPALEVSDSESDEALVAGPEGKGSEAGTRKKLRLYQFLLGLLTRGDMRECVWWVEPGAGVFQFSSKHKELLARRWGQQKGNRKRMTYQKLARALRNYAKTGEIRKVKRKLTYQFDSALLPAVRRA
# Method in brief: as §1
# ELK3 = biological target: T6, ELK3 (Homo sapiens, UniProt P41970 1-407); settings: protein: recombinant; tags: N-terminal GST; dsDNA, one strand shown
# T6 sequence: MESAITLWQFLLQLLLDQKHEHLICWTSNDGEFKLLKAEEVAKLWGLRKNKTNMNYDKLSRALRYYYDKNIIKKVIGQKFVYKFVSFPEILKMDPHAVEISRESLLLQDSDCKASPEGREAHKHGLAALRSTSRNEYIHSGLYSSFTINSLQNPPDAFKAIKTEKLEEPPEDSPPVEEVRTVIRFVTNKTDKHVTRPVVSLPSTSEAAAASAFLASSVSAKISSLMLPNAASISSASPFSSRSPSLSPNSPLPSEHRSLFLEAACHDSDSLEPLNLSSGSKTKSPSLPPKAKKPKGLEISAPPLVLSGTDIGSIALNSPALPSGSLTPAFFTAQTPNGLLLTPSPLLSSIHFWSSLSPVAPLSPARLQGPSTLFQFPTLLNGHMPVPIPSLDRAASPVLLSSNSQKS
# Method in brief: as §1
# FEV = biological target: T7, FEV (Homo sapiens, UniProt Q99581 1-238); settings: protein: recombinant; tags: N-terminal GST; dsDNA, one strand shown
# T7 sequence: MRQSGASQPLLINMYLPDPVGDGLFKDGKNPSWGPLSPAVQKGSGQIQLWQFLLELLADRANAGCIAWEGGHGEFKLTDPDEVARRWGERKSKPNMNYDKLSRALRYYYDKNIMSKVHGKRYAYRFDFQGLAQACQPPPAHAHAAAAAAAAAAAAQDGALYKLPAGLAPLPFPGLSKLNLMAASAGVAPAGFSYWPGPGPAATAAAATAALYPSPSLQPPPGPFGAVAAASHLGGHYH
# Method in brief: as §1
# ETV5 = ETV5 (Homo sapiens, UniProt P41161 1-510); settings: protein: recombinant; tags: N-terminal GST; dsDNA, one strand shown
# ETV5, sequence (P41161 whole entry): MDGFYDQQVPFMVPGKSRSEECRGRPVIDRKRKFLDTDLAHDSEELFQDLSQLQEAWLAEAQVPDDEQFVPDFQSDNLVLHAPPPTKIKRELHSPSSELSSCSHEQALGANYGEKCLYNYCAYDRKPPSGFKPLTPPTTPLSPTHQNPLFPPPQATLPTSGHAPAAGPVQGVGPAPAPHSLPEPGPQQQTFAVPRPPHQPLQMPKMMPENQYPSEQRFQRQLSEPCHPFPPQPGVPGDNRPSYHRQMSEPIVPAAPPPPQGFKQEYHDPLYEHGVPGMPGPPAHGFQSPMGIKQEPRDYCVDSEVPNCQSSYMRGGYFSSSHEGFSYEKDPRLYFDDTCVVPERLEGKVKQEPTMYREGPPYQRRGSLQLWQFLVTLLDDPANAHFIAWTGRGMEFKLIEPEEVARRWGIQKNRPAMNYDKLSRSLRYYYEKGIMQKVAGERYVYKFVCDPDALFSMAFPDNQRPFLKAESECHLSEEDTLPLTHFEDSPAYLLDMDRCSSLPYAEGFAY
# Method in brief: as §1
# HSF1 = HSF1 (Homo sapiens, UniProt Q00613 1-529); settings: protein: recombinant; tags: N-terminal GST; chain copies: 3; dsDNA, one strand shown
# HSF1, sequence (Q00613 whole entry): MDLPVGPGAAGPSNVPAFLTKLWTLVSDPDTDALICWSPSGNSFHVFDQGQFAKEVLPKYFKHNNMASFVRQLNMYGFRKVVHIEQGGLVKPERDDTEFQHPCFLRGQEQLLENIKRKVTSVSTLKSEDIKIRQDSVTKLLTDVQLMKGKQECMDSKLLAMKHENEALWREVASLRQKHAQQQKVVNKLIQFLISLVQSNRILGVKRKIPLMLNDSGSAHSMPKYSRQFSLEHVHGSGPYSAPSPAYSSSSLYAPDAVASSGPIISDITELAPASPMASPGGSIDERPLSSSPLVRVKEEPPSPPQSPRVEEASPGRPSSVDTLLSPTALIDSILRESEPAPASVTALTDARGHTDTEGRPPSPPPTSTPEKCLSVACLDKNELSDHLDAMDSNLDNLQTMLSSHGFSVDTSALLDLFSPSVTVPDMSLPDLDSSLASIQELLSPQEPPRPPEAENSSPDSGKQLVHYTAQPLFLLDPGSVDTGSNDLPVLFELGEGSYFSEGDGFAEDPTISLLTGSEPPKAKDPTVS
# Method in brief: as §1
# SPIC = biological target: T8, SPIC (Homo sapiens, UniProt Q8N5J4 1-248); settings: protein: recombinant; tags: N-terminal GST; dsDNA, one strand shown
# T8 sequence: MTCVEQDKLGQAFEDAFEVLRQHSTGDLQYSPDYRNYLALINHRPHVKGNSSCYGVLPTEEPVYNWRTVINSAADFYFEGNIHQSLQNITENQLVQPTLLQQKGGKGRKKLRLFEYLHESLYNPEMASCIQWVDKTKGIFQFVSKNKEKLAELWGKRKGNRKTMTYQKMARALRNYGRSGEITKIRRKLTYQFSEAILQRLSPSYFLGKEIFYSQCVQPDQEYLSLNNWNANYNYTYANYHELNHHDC
# Method in brief: as §1
# ELF4 = ELF4 (Homo sapiens, UniProt Q99607 1-663); settings: protein: recombinant; tags: N-terminal GST; dsDNA, one strand shown
# ELF4, sequence (Q99607 whole entry): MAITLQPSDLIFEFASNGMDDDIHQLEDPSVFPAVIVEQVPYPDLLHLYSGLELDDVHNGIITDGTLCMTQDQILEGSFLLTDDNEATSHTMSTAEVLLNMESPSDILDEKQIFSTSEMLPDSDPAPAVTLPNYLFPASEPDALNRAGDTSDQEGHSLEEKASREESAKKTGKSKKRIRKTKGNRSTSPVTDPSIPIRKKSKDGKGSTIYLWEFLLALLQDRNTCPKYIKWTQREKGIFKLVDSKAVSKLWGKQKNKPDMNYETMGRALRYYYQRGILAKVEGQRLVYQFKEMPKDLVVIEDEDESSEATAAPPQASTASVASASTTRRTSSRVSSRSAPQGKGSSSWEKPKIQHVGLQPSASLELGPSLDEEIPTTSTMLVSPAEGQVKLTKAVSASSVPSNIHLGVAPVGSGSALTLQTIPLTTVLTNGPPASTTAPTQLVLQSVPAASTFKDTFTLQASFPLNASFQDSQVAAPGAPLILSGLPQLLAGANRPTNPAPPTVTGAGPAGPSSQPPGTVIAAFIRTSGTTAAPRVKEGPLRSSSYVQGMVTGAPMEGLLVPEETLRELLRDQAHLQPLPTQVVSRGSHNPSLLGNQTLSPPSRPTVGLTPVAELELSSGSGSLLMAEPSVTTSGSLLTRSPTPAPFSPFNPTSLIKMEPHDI
# Method in brief: as §1
# ELK4 = biological target: T9, ELK4 (Homo sapiens, UniProt P28324-2 1-405); settings: protein: recombinant; tags: N-terminal GST; dsDNA, one strand shown
# T9 sequence: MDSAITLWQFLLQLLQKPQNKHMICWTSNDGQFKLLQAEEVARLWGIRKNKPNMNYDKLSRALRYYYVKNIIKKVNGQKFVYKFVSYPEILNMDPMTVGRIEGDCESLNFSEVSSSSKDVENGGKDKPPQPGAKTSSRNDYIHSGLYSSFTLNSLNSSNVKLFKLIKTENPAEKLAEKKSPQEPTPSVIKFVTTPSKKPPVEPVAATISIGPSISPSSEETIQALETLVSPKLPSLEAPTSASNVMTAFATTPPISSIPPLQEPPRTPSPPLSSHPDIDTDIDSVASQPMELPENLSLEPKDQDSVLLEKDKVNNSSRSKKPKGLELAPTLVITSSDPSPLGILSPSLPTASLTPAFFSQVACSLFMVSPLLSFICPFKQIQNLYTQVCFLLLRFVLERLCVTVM
# Method in brief: as §1
# ETV2 = biological target: T10, ETV2 (Homo sapiens, UniProt O00321 1-342); settings: protein: recombinant; tags: N-terminal GST; dsDNA, one strand shown
# T10 sequence: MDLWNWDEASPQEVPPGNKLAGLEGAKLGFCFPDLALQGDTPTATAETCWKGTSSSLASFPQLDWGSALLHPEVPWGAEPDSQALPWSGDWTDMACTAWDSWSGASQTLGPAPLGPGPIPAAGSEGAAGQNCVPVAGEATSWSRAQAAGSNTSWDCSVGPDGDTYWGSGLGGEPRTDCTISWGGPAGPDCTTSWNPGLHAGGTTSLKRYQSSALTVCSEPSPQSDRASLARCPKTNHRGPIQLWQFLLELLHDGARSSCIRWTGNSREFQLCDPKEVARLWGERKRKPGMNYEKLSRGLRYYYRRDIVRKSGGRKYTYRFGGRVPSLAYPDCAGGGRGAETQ
# Method in brief: as §1
# ELF3 = biological target: T11, ELF3 (Homo sapiens, UniProt P78545 1-371); settings: protein: recombinant; tags: N-terminal GST; dsDNA, one strand shown
# T11 sequence: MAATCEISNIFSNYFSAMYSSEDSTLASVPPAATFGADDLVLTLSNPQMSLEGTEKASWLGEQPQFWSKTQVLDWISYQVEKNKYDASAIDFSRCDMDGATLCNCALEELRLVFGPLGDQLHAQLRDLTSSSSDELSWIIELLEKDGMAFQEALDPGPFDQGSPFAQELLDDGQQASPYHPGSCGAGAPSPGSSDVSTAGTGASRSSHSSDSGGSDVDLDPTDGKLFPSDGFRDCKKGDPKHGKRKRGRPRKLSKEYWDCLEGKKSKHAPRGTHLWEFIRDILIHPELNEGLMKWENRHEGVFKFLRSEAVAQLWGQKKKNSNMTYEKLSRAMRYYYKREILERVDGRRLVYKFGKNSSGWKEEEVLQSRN
# Method in brief: as §1
# CRX = CRX (Homo sapiens, UniProt O43186 1-299); settings: protein: recombinant; tags: N-terminal GST; dsDNA, one strand shown
# CRX, sequence (O43186 whole entry): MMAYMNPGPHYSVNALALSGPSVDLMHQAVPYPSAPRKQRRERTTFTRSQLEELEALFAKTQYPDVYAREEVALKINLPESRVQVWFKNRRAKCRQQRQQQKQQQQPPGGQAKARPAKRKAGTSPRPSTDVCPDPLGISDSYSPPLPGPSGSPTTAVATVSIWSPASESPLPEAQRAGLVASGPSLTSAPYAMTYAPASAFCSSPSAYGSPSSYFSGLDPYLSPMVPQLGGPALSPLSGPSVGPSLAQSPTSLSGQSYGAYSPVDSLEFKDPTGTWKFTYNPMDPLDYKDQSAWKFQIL
# Method in brief: as §1
# ETV1 = ETV1 (Homo sapiens, UniProt P50549 1-477); settings: protein: recombinant; tags: N-terminal GST; dsDNA, one strand shown
# ETV1, sequence (P50549 whole entry): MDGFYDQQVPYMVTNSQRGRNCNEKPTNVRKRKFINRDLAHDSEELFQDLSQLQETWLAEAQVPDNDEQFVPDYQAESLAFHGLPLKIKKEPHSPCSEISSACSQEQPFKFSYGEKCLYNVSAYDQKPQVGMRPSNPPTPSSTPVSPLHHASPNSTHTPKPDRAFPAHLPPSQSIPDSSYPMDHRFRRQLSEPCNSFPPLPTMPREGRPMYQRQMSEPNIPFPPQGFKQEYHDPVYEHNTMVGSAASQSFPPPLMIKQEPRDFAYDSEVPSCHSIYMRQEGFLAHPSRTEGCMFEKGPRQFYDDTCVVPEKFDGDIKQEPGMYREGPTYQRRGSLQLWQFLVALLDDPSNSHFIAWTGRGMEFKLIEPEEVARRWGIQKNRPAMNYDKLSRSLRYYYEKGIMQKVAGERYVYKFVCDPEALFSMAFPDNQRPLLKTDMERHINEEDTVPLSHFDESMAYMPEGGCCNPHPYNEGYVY
# Method in brief: as §1
sequence,measurement,setting,value
GGATTT,binding signal,FLI1,"1.33 fold enrichment (6-mer frequency, TF over GST control)"
same,binding signal,ELK1,"1.25 fold enrichment (6-mer frequency, TF over GST control)"
same,binding signal,GABPA,"1.26 fold enrichment (6-mer frequency, TF over GST control)"
same,binding signal,ERG,"1.34 fold enrichment (6-mer frequency, TF over GST control)"
same,binding signal,ELF1,"1.23 fold enrichment (6-mer frequency, TF over GST control)"
same,binding signal,EHF,"1.24 fold enrichment (6-mer frequency, TF over GST control)"
same,binding signal,SPI1,"1.22 fold enrichment (6-mer frequency, TF over GST control)"
same,binding signal,SPIB,"1.29 fold enrichment (6-mer frequency, TF over GST control)"
same,binding signal,ELK3,"1.48 fold enrichment (6-mer frequency, TF over GST control)"
same,binding signal,FEV,"2.01 fold enrichment (6-mer frequency, TF over GST control)"
same,binding signal,ETV5,"1.33 fold enrichment (6-mer frequency, TF over GST control)"
same,binding signal,HSF1,"1.62 fold enrichment (6-mer frequency, TF over GST control)"
same,binding signal,SPIC,"1.16 fold enrichment (6-mer frequency, TF over GST control)"
same,binding signal,ELF4,"1.26 fold enrichment (6-mer frequency, TF over GST control)"
same,binding signal,ELK4,"1.25 fold enrichment (6-mer frequency, TF over GST control)"
same,binding signal,ETV2,"1.27 fold enrichment (6-mer frequency, TF over GST control)"
same,binding signal,ELF3,"1.15 fold enrichment (6-mer frequency, TF over GST control)"
same,binding signal,CRX,"2.47 fold enrichment (6-mer frequency, TF over GST control)"
same,binding signal,ETV1,"1.22 fold enrichment (6-mer frequency, TF over GST control)"
